High-throughput results deposited in PubChem by National Center for Advancing Translational Sciences (NCATS).
HCV inh: blocks hepatitis C virus; Huh7.5.1 HCVcc-Cre infection, luciferase reporter, 44 h; Potency, µM (highest dose often 41.8 µM), actives largely listed as inhibitors; 340,000 compounds, 3.4% hits; AID 651820
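HCVcc-Cre virus at an moi near 0.5 was added right after compound to cells cultured 4 h from seeding (1,000 cells/well). Luciferase activity was determined 44 h later, 15 min after substrate addition at RT.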
FMDV antiviral: antivirals against foot and mouth disease virus. FMDV antiviral cell-based qHTS. Potency, µM (series often up to 57.9 µM), hits mostly inhibitors. 410,000 compounds, 1.2% hits; calls by dose curve; tested in HEK293T cells; further: read-out not given here; nearly all actives have a fitted effect of over 45% in size
Marburg entry inh: inhibitors of Marburg virus binding or cell entry; Marburg virus pseudotyped entry inhibition, cell reporter; Potency, µM (titrated, usually from 37.8 µM), actives largely listed as inhibitors; 300,000 compounds, 1.8% hits; calls by dose curve; tested in HEK293 cells
HCMV antiviral: blocks human cytomegalovirus replication; HFF cells, HCMV-luciferase reporter, 72 h; stronger effect = lower value; activity change, negative = inhibition, % at 57.5 µM; 410,000 compounds, 4.5% hits; in the data active means activity change below about -60%; inconclusive means no clear call, values can overlap the other calls; inactive means above about -39%
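Screen run at 2 compound doses on HFFs infected with reporter HCMV, MOI 1 PFU/cell. Luciferase activity from cell lysates at 72 h post infection gave inhibition relative to buffer-only and Salinomycin wells.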
Giardia FBPA inh: blocks Giardia fructose-bisphosphate aldolase activity. A8B2U2. purified Giardia FBPA. Potency, µM (titrated, usually from 59.6 µM), most hits filed as inhibitors. 290,000 compounds, 0.71% hits. AID 2451; further: nearly all actives have a fitted effect of over 55% in size
Target sequence (A8B2U2 whole entry, looked up): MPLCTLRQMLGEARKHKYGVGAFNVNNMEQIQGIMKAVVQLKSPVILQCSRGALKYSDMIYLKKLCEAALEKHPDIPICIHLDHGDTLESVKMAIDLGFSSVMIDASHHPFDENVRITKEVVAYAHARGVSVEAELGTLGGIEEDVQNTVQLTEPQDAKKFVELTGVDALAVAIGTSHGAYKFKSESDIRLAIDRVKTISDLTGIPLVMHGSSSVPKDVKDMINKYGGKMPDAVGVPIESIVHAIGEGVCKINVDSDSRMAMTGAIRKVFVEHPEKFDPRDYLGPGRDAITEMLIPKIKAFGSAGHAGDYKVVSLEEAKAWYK
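Giardia FBPA (40 nM reagent) was preincubated 10 min at RT with compound (up to 57.5 uM final), then substrate plus GAPDH/TPI/NAD/arsenate coupling system with diaphorase/resazurin was added; resorufin fluorescence (525/598 nm) was read after 20 min.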
Lassa entry inh: blocks Lassa virus binding to or entry into cells; Potency, µM (doses to about 37.9 µM), actives largely listed as inhibitors; Lassa virus pseudotype entry inhibition, cell reporter; 300,000 compounds, 1.2% hits; calls by dose curve; tested in HEK293 cells; further: nearly all actives have a fitted effect of over 50% in size
A number is an active result; – = inactive; ? = inconclusive; · = no result shown. Only some compounds are listed: those with a hit (about 8.3% of all), similar ones and a draw of the others. Unless noted, the call rests on the fitted dose curve; in most records, active means well fitted curve in the direction sought with a large enough effect; inconclusive means small, poorly fitted or top-dose-only effect, or another doubt; inactive means no such curve, though single readings can be large; an effect the other way counts as inactive or inconclusive.

SMILES | HCV inh | FMDV antiviral | Marburg entry inh | HCMV antiviral | Giardia FBPA inh | Lassa entry inh
O=C1C2CCCCC2C(=O)N1c1nccs1 (stereo not drawn) | – | – | – | – | – | –
COc1ccc(-c2noc(CSc3nc4ccccc4[nH]3)n2)cc1OC | · | ? | – | -60 | · | –
Fc1ccc(CN(C2=NCCN2)c2c(Cl)cccc2Cl)cc1 | · | · | 18µM | · | – | ?
Cc1nn(Cc2ccccc2Cl)c(C)c1C(=O)Nc1nnc(C2CC2)s1 | – | – | 0.89µM | -90 | – | ?
Nc1nccc(/C=C/c2c(F)cccc2Cl)n1 | – | – | – | -68 | – | –
Cc1oc(C)c2c(=O)ccc3c(c12)OC(N)=C(C#N)C3c1ccc(F)cc1 (stereo not drawn) | – | – | – | – | 5.62µM | –
O=C(C[n+]1cccc2ccccc21)c1ccc([N+](=O)[O-])cc1 | 11µM | – | ? | – | – | ?
COc1ccc(N2C3=[N+](CCCC3)CC2(C)O)cc1 (stereo not drawn) | – | – | – | -78 | – | –
O=S1(=O)CC=C(CSC(=S)NC2CCS(=O)(=O)C2)C1 (stereo not drawn) | – | 11µM | – | – | ? | –
CCCCN1C(=O)C(CC(=O)NC2CCCCC2)CC(C(=O)N2CCOCC2)=C1C (stereo not drawn) | · | – | · | – | · | ·
O=C(NCC1CC1)Nc1ccc(Cl)cc1 | – | – | · | -95 | – | ·
CCc1ccc(C(O)(CC)C(CN2CCOCC2)c2ccccc2)cc1 (stereo not drawn) | – | ? | ? | -62.8 | – | –
CCC1=NN2C(=N)/C(=C\c3cccn3-c3ccc(Cl)cc3)C(=O)N=C2S1 | ? | – | – | -81 | – | –
CC(C)N(Cc1nc(-c2ccccc2)no1)C(=O)c1ccc([N+](=O)[O-])cc1 | 22.4µM | – | · | – | – | ·
COC(=O)c1cc(=O)n(Cc2ccco2)c(=Nc2ccc(F)cc2)s1 | ? | 28µM | · | · | – | ·
O=C(CN1C(=O)c2ccccc2S1(=O)=O)c1ccccc1Cl | · | · | · | -86 | · | ·
CNc1cccc2c1C(=O)c1ccccc1C2=O | 13µM | – | – | – | – | ?
COc1ccc(C2c3c(nc[nH]c3=O)Oc3nc[nH]c(=O)c32)cc1 | · | · | · | · | – | ·
CCNC(=S)N/N=C/c1cc(C)ccc1C | ? | – | – | – | – | –
COc1ccc(OC)c(CN2CCCC(n3cc(C(=O)N4CCCCC4)nn3)C2)c1 (stereo not drawn) | · | – | · | · | · | ·
CCc1ccc(NC(=O)c2sc3nc4n(c(=O)c3c2C)CCC4)cc1 | ? | – | · | – | · | ·
COc1cc(C)ccc1Oc1ccc2c(-c3ccccc3)noc2n1 | · | · | · | – | · | ·
Cc1cccc(Cn2c(NCC(C)O)nc3c2c(=O)n(C)c(=O)n3C)c1 (stereo not drawn) | 4.5µM | ? | – | ? | – | –
COc1ccc(-c2ccc(SC)nn2)cc1 | – | – | ? | – | – | 3.5µM
COc1ccccc1N(C)S(=O)(=O)c1ccc(Cl)c(C(=O)OCc2c(C)noc2C)c1 | – | ? | ? | – | – | 11.2µM
SMILES | HCV inh | FMDV antiviral | Marburg entry inh | HCMV antiviral | Giardia FBPA inh | Lassa entry inh
COc1ccc(CCNC(=O)CCc2c(C)nc3cc(-c4ccccc4)nn3c2C)cc1OC | · | ? | ? | – | · | ?
Cc1ccc(S(=O)(=O)N(C)c2cc(S(=O)(=O)N3CCC(C)CC3)c(C)cc2C)cc1 | 10µM | ? | ? | ? | · | ?
CC(=O)c1cccc(NC(=O)CSc2nc3c(=O)n(C)c(=O)n(C)c3n2C)c1 | · | – | · | – | · | –
CN(C)c1ccc(-c2ccc3ncnc(NC4CC4)c3c2)cc1 | · | – | · | · | – | ·
COc1ccc(OC)c(NC(=O)CSc2ccc(-c3sc(C)nc3C)nn2)c1 | · | ? | · | – | · | ?
O=C(CN1C(=O)NC(Cc2c[nH]c3ccccc23)C1=O)Nc1cccc(S(=O)(=O)N2CCCC2)c1 (stereo not drawn) | ? | ? | – | – | – | –
FC(F)(F)c1ccccc1CN1CCCC(N2CCN(c3ccccc3)CC2)C1 (stereo not drawn) | – | – | · | -61 | – | ·
COc1ccc(CN2c3ccccc3C(=O)CS2(=O)=O)cc1OC | · | · | · | – | · | ·
CCc1c(C)nc2ncnn2c1Nc1ccccc1C | – | – | – | – | – | –
Cn1c2ccccc2c(=O)c2cc(C#CC3=CCCCC3)ccc21 | ? | – | · | – | · | ·
Cc1cc2c(cc1C)N(C(=O)CSC1=NCCS1)C(C)(C)c1ssc(=S)c1-2 | ? | ? | – | -72 | – | –
COc1ccc(/C=C/C(=O)c2ccc3c(c2)OCO3)cc1OC | – | – | ? | ? | · | –
Cc1ccc(C(=O)CC(=O)c2ccccc2C)c(O)c1 | ? | – | ? | ? | – | ?
COc1ccccc1N1CCN(CC2CN3C(=O)N(C)c4ccccc4C3=N2)CC1 (stereo not drawn) | · | – | · | · | · | ·
COCCN1CCCC(CNCc2cn(C)nc2-c2ccc(Oc3ccccc3)cc2)C1 (stereo not drawn) | 14µM | – | · | ? | – | ·
COc1ccc(NC(=O)C2CCCN(C(=O)c3cnn(-c4ccccc4)c3-n3cccc3)C2)cc1 (stereo not drawn) | · | – | ? | ? | · | ?
COCc1cc2cc3c(cc2c2c(C(=O)OC)c(C(=O)OC)c(C(=O)OC(C)(C)C)n12)OCO3 | · | · | – | · | · | ?
O=C(c1ccc(CSc2nc3ccncc3n2Cc2ccccc2F)cc1)N1CCCCC1 | · | – | – | -62 | · | ·
O=C(CN1C(=O)c2ccccc2S1(=O)=O)NCc1c(F)cccc1F | – | – | – | – | · | –
CCN(C(=O)COC(=O)c1cc(C)n(C2CC2)c1C)c1ccccc1 | – | – | – | – | · | –
CN(C)Cc1ccccc1-c1nc(N(C)C)c2ccccc2n1 | · | – | · | · | – | ·
CN1C(=O)[C@@]2(O[C@H]3[C@H]4C=C[C@@H]([C@H]5C(=O)N(Cc6ccccc6)C(=O)[C@@H]45)N3C3=C2C(=O)CC3)c2ccccc21 | · | · | · | – | · | ·
CCOc1cc(NC(=S)NC)c(OCC)cc1NC(=O)c1cccs1 | ? | – | – | – | – | ·
COc1ccc(C2=C3CCC[C@]4(C)CCO[C@]34C=CC2=O)cc1 | · | · | · | – | · | ·
COc1cc(/C=C(\C#N)c2nc3ccccc3[nH]2)ccc1OCc1ccc(F)cc1 | · | – | ? | -78 | · | –
CCOc1ccc(C(=O)c2ccncc2)cc1 | – | · | – | – | – | –
Cc1cc(-c2ccccc2)nc2[n+]1CCN2C | – | · | – | -84 | – | –
Cc1ccc(C)c(N2CCN(C(=O)C3CCN(c4nnc(N5CCCC5=O)s4)CC3)CC2)c1 | ? | 25µM | ? | – | – | ?
O=C(COc1ccccc1[N+](=O)[O-])Nc1ccc(N2CCN(C(=O)c3cccs3)CC2)cc1 | 6.3µM | 13µM | ? | – | – | ?
CN(C)CCNC(=O)C(=O)Nc1ccc2c(c1)N(S(=O)(=O)c1cccs1)CCC2 | ? | – | ? | – | · | –
